Rows were chosen to be rich in hits. Some 6.3% of all compounds tested hit in one or more screens of this group.
Spn MK inh = blocks S. pneumoniae mevalonate kinase | purified MK, PK/LDH-coupled NADH absorbance 340 nm | inhibition, % at 10 µM | 65,000 tested, 0.48% active | AID 555;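 active = ranked among the strongest by inhibition in the single 10 µM screen, a fixed top-ranked set picked for dose follow-up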
NADH coupling = inhibitors of enzymes used to reach an NAD/NADH endpoint; coupled PK/LDH NADH assays, four targets; IC50, µM (titrated, usually from 10 µM), without a hit: top-dose inhibition; 65,000 tested, 0.02% active;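 active = single-dose screening hits from any of four coupled enzyme assays that gave an IC50 when retested across doses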;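 also: the DPM-DC format reads NADH fluorescence rather than 340 nm absorbance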
A340 absorber = absorbance at 340 nm. compound absorbance at 340 nm, fold over control. fold change at 10 µM. 65,000 tested, under 10 active;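 active = at 10 µM dose, initial 340 nm absorbance at least 2 fold that of control wells; inactive = change under 2 fold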;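 also: initial absorbance extrapolated from kinetic A340 decline of NADH oxidation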
DPM-DC inhibit = blocks S. pneumoniae diphosphomevalonate decarboxylase | AID 556 | calls only at 10 µM | purified DPM-DC, PK/LDH coupled NADH fluorescence | 65,000 tested, 0.49% active;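 active = the 320 compounds with the highest percent inhibition in the single-dose primary screen, excluding strongly autofluorescent ones, cut at about 32% in these data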;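 also: kinetic rate of NADH fluorescence loss reporting ADP formed by the decarboxylase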
Autofluor 339 = intrinsic fluorescence of library compounds, ex339/em460 – biochemical, MLSMR library, data from DPM-DC assay, artefact control, profiling panel; compound autofluorescence, ex339/em460 nm, NADH buffer; stronger effect = higher value; 1 = no-compound wells, NADH background; fluorescence fold increase at 10 µM; 65,000 tested, 5.5% active;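 active = at 10 µM, mean starting fluorescence two-fold or more over control wells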;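 also: signal is the first read of a kinetic run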
PMK inhibit = blocks S. pneumoniae phosphomevalonate kinase. purified PMK, PK/LDH-coupled NADH absorbance 340 nm. inhibition, % at 10 µM. 65,000 tested, 0.49% active;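 active = top-ranked compounds by inhibition in the single 10 µM screen, taking a fixed number of the strongest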;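 also: 0% = full reaction with DMSO carrier and 100% = background rate without enzyme reaction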
Numbers without * were called inactive.

What do the screens show for `COC(=O)c1cc(-c2ccccc2)sc1NC(=O)c1cc(C)on1`?
Spn MK inh: 12; NADH coupling: 4%; A340 absorber: 1; Autofluor 339: 2.5*; PMK inhibit: 4

Results for Cc1cc(C)n2c(SCC(=O)N(C)C3CCS(=O)(=O)C3)nnc2n1 (configuration not stated) ?
Spn MK inh: 0; NADH coupling: 8%; A340 absorber: 0.99; DPM-DC inhibit: inactive; Autofluor 339: 1.1; PMK inhibit: 25*

Results for CC1=NCCN1S(=O)(=O)c1cc(Cl)ccc1Cl ?
Spn MK inh: 4; NADH coupling: 6%; A340 absorber: 1; DPM-DC inhibit: inactive; Autofluor 339: 1.1; PMK inhibit: 13

What do the screens show for `O=C1NCCN1C(=O)C12CC3CC(CC(C3)C1)C2`?
Spn MK inh: 0; NADH coupling: 3%; A340 absorber: 1; DPM-DC inhibit: inactive; Autofluor 339: 1.1; PMK inhibit: 10

Results for CCOC(=O)N1CCN(C(=O)CN(Cc2ccccc2)S(=O)(=O)c2ccc(OC)c(C)c2)CC1 ?
Spn MK inh: active; NADH coupling: 4%; A340 absorber: 0.99; DPM-DC inhibit: inactive; Autofluor 339: 1; PMK inhibit: 0

Results for c1ccc(-c2noc(-c3ccco3)n2)nc1 ?
Spn MK inh: 10; NADH coupling: 9%; A340 absorber: 1; DPM-DC inhibit: inactive; Autofluor 339: 1.1; PMK inhibit: 11

Results for Cc1c(C(=O)Nc2ccc3oc(-c4cccnc4)nc3c2)oc2ccccc12 ?
Spn MK inh: 13; NADH coupling: 11%; A340 absorber: 1.1; Autofluor 339: 3.8*; PMK inhibit: 8

How did O=C(NC1CCCCC1)c1cc(-c2ccco2)on1 do in these assays?
Spn MK inh: 0; NADH coupling: 6%; A340 absorber: 0.98; DPM-DC inhibit: inactive; Autofluor 339: 1.1; PMK inhibit: 17

Results for CCOC(=O)N1CCC(NC(=O)Cn2c3ccccc3c3cn[nH]c(=O)c32)CC1 ?
Spn MK inh: 0; NADH coupling: 5%; A340 absorber: 1; DPM-DC inhibit: inactive; Autofluor 339: 1.2; PMK inhibit: 15

Results for CCOC(=O)CCCOC(=O)c1ccc(S(=O)(=O)N(C)C)cc1 ?
Spn MK inh: 10; NADH coupling: 3%; A340 absorber: 0.98; DPM-DC inhibit: inactive; Autofluor 339: 1; PMK inhibit: 0

How did CC(C)c1nc(N2CCN(C(=O)c3ccccc3)CC2)c(C#N)c2c1COC(C)(C)C2 do in these assays?
Spn MK inh: 1; NADH coupling: 1%; A340 absorber: 1.1; Autofluor 339: 2.1*; PMK inhibit: 0

How did O=C(NCc1cccs1)C1CCN(S(=O)(=O)c2cccc3cccnc23)CC1 do in these assays?
Spn MK inh: 9; NADH coupling: 3%; A340 absorber: 1; DPM-DC inhibit: inactive; Autofluor 339: 1; PMK inhibit: 0

Results for COc1cc(CN2CCN(C(=O)CC(C)C)CC2)cc(OC)c1OC ?
Spn MK inh: 52*; NADH coupling: 21%; A340 absorber: 1; DPM-DC inhibit: inactive; Autofluor 339: 1.1; PMK inhibit: 12

Results for CCOC(=O)COc1ccc(-c2nnc(-c3ccccc3)o2)cc1 ?
Spn MK inh: 8; NADH coupling: 5%; A340 absorber: 0.99; DPM-DC inhibit: inactive; Autofluor 339: 1.2; PMK inhibit: 8

How did CC(=O)c1cc2c(cc1NC(=O)CSc1nc3ccccc3o1)OCO2 do in these assays?
Spn MK inh: 11; NADH coupling: 15%; A340 absorber: 1; DPM-DC inhibit: inactive; Autofluor 339: 2.4*; PMK inhibit: 7

How did N=c1c(C(=O)NCc2ccc(F)cc2)cc2c(=O)n3ccccc3nc2n1Cc1ccco1 do in these assays?
Spn MK inh: 0; NADH coupling: 7%; A340 absorber: 1.1; DPM-DC inhibit: inactive; Autofluor 339: 2.7*; PMK inhibit: 7

Results for CN(C)CCOC(C)(c1ccccc1)c1ccccn1 (configuration not stated) ?
Spn MK inh: 1; NADH coupling: 3%; A340 absorber: 0.97; DPM-DC inhibit: inactive; Autofluor 339: 1; PMK inhibit: 6

How did COCCCNC(=O)c1c(N)n(/N=C/c2cccnc2)c2nc3ccccc3nc12 do in these assays?
Spn MK inh: 6; NADH coupling: 9%; A340 absorber: 1.1; Autofluor 339: 2.3*; PMK inhibit: 11

How did CCOc1ccc(N2CC(C(=O)Oc3ccccc3)CC2=O)cc1 (configuration not stated) do in these assays?
Spn MK inh: 4; NADH coupling: 4%; A340 absorber: 1; DPM-DC inhibit: inactive; Autofluor 339: 1.1; PMK inhibit: 7

How did O=C(Nc1ccc(F)cc1)C1CCCCC1 do in these assays?
Spn MK inh: 0; NADH coupling: 2%; A340 absorber: 1; DPM-DC inhibit: inactive; Autofluor 339: 1; PMK inhibit: 6

What do the screens show for `CCOC(=O)c1[nH]c2ccc(OCC)cc2c1NC(=O)CN1CCN(c2ccccn2)CC1`?
Spn MK inh: 1; NADH coupling: 8%; A340 absorber: 1.1; Autofluor 339: 3.9*; PMK inhibit: 15

How did CCN(CC)c1ccc(/C=N/n2nnnc2N)c(O)c1 do in these assays?
Spn MK inh: 13; NADH coupling: 6%; A340 absorber: 1; DPM-DC inhibit: inactive; Autofluor 339: 1.7; PMK inhibit: 0

How did Cc1ccc(-n2nc(C(=O)N3CCN(C)CC3)c3c4ccccc4n(C)c3c2=O)cc1 do in these assays?
Spn MK inh: 2; NADH coupling: 4%; A340 absorber: 0.99; DPM-DC inhibit: inactive; Autofluor 339: 1.2; PMK inhibit: 10

How did CC1Cc2ccccc2N1c1ncnc2c1nnn2Cc1ccccc1 (configuration not stated) do in these assays?
Spn MK inh: 0; NADH coupling: 5%; A340 absorber: 1.1; DPM-DC inhibit: inactive; Autofluor 339: 2.6*; PMK inhibit: 8

What do the screens show for `CN(C)c1oc(-c2ccccc2)nc1C#N`?
Spn MK inh: 8; NADH coupling: 14%; A340 absorber: 1.1; Autofluor 339: 2.1*; PMK inhibit: 20

How did Cc1cc2n(n1)C(c1ccc3c(c1)OCO3)Nc1c(C)cccc1-2 (configuration not stated) do in these assays?
Spn MK inh: 12; NADH coupling: 9%; A340 absorber: 0.98; DPM-DC inhibit: inactive; Autofluor 339: 2.2*; PMK inhibit: 7

What do the screens show for `CCN(Cc1ccccc1)S(=O)(=O)c1ccc(C(=O)Nc2nnc(-c3ccccc3OC)o2)cc1`?
Spn MK inh: 2; NADH coupling: 8%; A340 absorber: 1.1; Autofluor 339: 3.8*; PMK inhibit: 14

How did Cc1cc(C)cc(OCc2ccc(C(=O)O)o2)c1 do in these assays?
Spn MK inh: 7; NADH coupling: 8%; A340 absorber: 1; DPM-DC inhibit: inactive; Autofluor 339: 1.1; PMK inhibit: 9

Results for COc1ccc(N(Cc2cc3cc(OC)ccc3[nH]c2=O)C(=O)C2CCCO2)cc1 (configuration not stated) ?
Spn MK inh: 8; NADH coupling: 10%; A340 absorber: 1.1; DPM-DC inhibit: inactive; Autofluor 339: 2.9*; PMK inhibit: 0

Bioassay records deposited in PubChem BioAssay by SRMLSC.
